{"source": "the supplement of paper PMC8728848", "binders": {"B1": {"name": "Gal 8 (Mus musculus), Q9JL15 (protein)", "chain": "MGGSHHHHHHGMASMLSLNNLQNIIYNPIIPYVGTITEQLKPGSLIVIRGHVPKDSERFQVDFQLGNSLKPRADVAFHFNPHFKRSSCIVCNTLTQEKWGWEEITYDMPFRKEKSFEIVFMVLKNKFQVAVNGRHVLLYAHRISPEQIDTVGIYGKVNIHSIGFRFSSASALPHTLGDLQSMETSALGLTQINRENIQKPGKLQLSLPFEARLNASMGPGRTVVIKGEVNTNARSFNVDLVAGKTRDIALHLNPHLNVKAFVRNSFLQDAWGEEERNITCFPFSSGMYFEMIIYCDVREFKVAINGVHSLEYKHRFKDLSSIDTLSVDGDIRLLDVRSW"}}, "assay_in_all_cases": "glycan array binding signal (z-score within array); higher = stronger binding", "details_in_all_cases": "glycan notation: IUPAC condensed, linker removed; mutation: R82H, R255H", "key": {"[1]": {"molecular_target": "Gal(b1-4)GlcNAc(b1-3)Gal(b1-4)GlcNAc(b1-3)[Gal(b1-4)GlcNAc(b1-3)Gal(b1-4)GlcNAc(b1-6)]GalNAc", "in_short": "(§1)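 Glycan array data were curated from 3228 arrays in the Consortium for Functional Glycomics database and kept only where the protein sequence was available. Glycan names were converted to IUPAC-condensed notation, and columns mapping to the same glycan were averaged. The binding signal is a within-array Z-score, averaged across arrays of the same protein sequence at different concentrations or buffers and across linkers. Negative Z-scores can be read as non-binding.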"}, "Gal4S(b1-4)GlcNAc": {"molecular_target": "Gal4S(b1-4)GlcNAc", "in_short": "as §1"}, "Gal6S(b1-3)GlcNAc6S": {"molecular_target": "Gal6S(b1-3)GlcNAc6S", "in_short": "as §1"}, "[2]": {"molecular_target": "GalNAc(a1-3)GalNAc(b1-3)Gal(a1-4)Gal(b1-4)Glc", "in_short": "as §1"}, "GalNAc(b1-3)GalNAc": {"molecular_target": "GalNAc(b1-3)GalNAc", "in_short": "as §1"}, "GalNAc(b1-4)GlcNAc": {"molecular_target": "GalNAc(b1-4)GlcNAc", "in_short": "as §1"}, "[3]": {"molecular_target": "GalNAc(b1-4)GlcNAc(b1-3)GalNAc(b1-4)GlcNAc", "in_short": "as §1"}, "[4]": {"molecular_target": "GlcA3S(b1-3)Gal(b1-4)GlcNAc(b1-3)Gal(b1-4)Glc", "in_short": "as §1"}, "[5]": {"molecular_target": "GlcNAc(b1-2)Man(a1-3)[GlcNAc(b1-4)][GlcNAc(b1-2)Man(a1-6)]Man(b1-4)GlcNAc(b1-4)[Fuc(a1-6)]GlcNAc", "in_short": "as §1"}, "[6]": {"molecular_target": "GlcNAc(b1-3)Gal(b1-4)GlcNAc(b1-3)Gal(b1-4)GlcNAc(b1-2)[GlcNAc(b1-3)Gal(b1-4)GlcNAc(b1-3)Gal(b1-4)GlcNAc(b1-6)]Man(a1-6)[GlcNAc(b1-3)Gal(b1-4)GlcNAc(b1-3)Gal(b1-4)GlcNAc(b1-2)Man(a1-3)]Man(b1-4)GlcNAc(b1-4)[Fuc(a1-6)]GlcNAc", "in_short": "as §1"}, "[7]": {"molecular_target": "GlcNAc(b1-3)Gal(b1-4)GlcNAc(b1-3)Gal(b1-4)GlcNAc(b1-3)Gal(b1-4)GlcNAc(b1-2)Man(a1-3)[GlcNAc(b1-3)Gal(b1-4)GlcNAc(b1-3)Gal(b1-4)GlcNAc(b1-3)Gal(b1-4)GlcNAc(b1-2)Man(a1-6)]Man(b1-4)GlcNAc(b1-4)GlcNAc", "in_short": "as §1"}, "[8]": {"molecular_target": "GlcNAc(b1-3)Gal(b1-4)GlcNAc(b1-3)Gal(b1-4)GlcNAc(b1-3)Gal(b1-4)GlcNAc(b1-2)[GlcNAc(b1-3)Gal(b1-4)GlcNAc(b1-3)Gal(b1-4)GlcNAc(b1-3)Gal(b1-4)GlcNAc(b1-6)]Man(a1-6)[GlcNAc(b1-3)Gal(b1-4)GlcNAc(b1-3)Gal(b1-4)GlcNAc(b1-3)Gal(b1-4)GlcNAc(b1-2)Man(a1-3)]Man(b1-4)GlcNAc(b1-4)[Fuc(a1-6)]GlcNAc", "in_short": "as §1"}, "[9]": {"molecular_target": "GlcNAc(b1-3)Gal(b1-4)GlcNAc(b1-3)Gal(b1-4)GlcNAc(b1-3)Gal(b1-4)GlcNAc(b1-3)Gal(b1-4)GlcNAc(b1-2)Man(a1-3)[GlcNAc(b1-3)Gal(b1-4)GlcNAc(b1-3)Gal(b1-4)GlcNAc(b1-3)Gal(b1-4)GlcNAc(b1-3)Gal(b1-4)GlcNAc(b1-2)Man(a1-6)]Man(b1-4)GlcNAc(b1-4)GlcNAc", "in_short": "as §1"}, "[10]": {"molecular_target": "GlcNAc(b1-3)Gal(b1-4)GlcNAc(b1-3)Gal(b1-4)GlcNAc(b1-3)Gal(b1-4)GlcNAc(b1-3)Gal(b1-4)GlcNAc(b1-2)Man(a1-3)[GlcNAc(b1-3)Gal(b1-4)GlcNAc(b1-3)Gal(b1-4)GlcNAc(b1-3)Gal(b1-4)GlcNAc(b1-3)Gal(b1-4)GlcNAc(b1-2)Man(a1-6)]Man(b1-4)GlcNAc(b1-4)[Fuc(a1-6)]GlcNAc", "in_short": "as §1"}, "[11]": {"molecular_target": "GlcNAc(b1-3)Gal(b1-4)GlcNAc(b1-3)Gal(b1-4)GlcNAc(b1-3)Gal(b1-4)GlcNAc(b1-3)Gal(b1-4)GlcNAc(b1-2)[GlcNAc(b1-3)Gal(b1-4)GlcNAc(b1-3)Gal(b1-4)GlcNAc(b1-3)Gal(b1-4)GlcNAc(b1-3)Gal(b1-4)GlcNAc(b1-6)]Man(a1-6)[GlcNAc(b1-3)Gal(b1-4)GlcNAc(b1-3)Gal(b1-4)GlcNAc(b1-3)Gal(b1-4)GlcNAc(b1-3)Gal(b1-4)GlcNAc(b1-2)Man(a1-3)]Man(b1-4)GlcNAc(b1-4)[Fuc(a1-6)]GlcNAc", "in_short": "as §1"}, "[12]": {"molecular_target": "GlcNAc(b1-3)Gal(b1-4)GlcNAc(b1-6)[Gal(b1-3)]GalNAc", "in_short": "as §1"}, "[13]": {"molecular_target": "GlcNAc(b1-4)GlcNAc(b1-4)GlcNAc", "in_short": "as §1"}, "[14]": {"molecular_target": "Man(a1-2)Man(a1-6)[Man(a1-3)]Man(a1-6)[Man(a1-2)Man(a1-2)Man(a1-3)]Man", "in_short": "as §1"}, "Man(a1-3)[Man(a1-6)]Man": {"molecular_target": "Man(a1-3)[Man(a1-6)]Man", "in_short": "as §1"}, "[15]": {"molecular_target": "Man(a1-3)[Man(a1-6)]Man(a1-6)[Man(a1-2)Man(a1-3)]Man(b1-4)GlcNAc(b1-4)GlcNAc", "in_short": "as §1"}, "Neu5Ac(a2-3)Gal": {"molecular_target": "Neu5Ac(a2-3)Gal", "in_short": "as §1"}, "[16]": {"molecular_target": "Neu5Ac(a2-3)Gal(b1-3)GlcNAc", "in_short": "as §1"}, "[17]": {"molecular_target": "Neu5Ac(a2-3)Gal(b1-3)GlcNAc(b1-2)Man(a1-3)[Neu5Ac(a2-3)Gal(b1-3)GlcNAc(b1-2)Man(a1-6)]Man(b1-4)GlcNAc(b1-4)GlcNAc", "in_short": "as §1"}, "[18]": {"molecular_target": "Neu5Ac(a2-3)Gal(b1-4)GlcNAc(b1-3)Gal(b1-4)GlcNAc(b1-3)Gal(b1-4)GlcNAc", "in_short": "as §1"}, "[19]": {"molecular_target": "Neu5Ac(a2-3)Gal(b1-4)GlcNAc(b1-3)Gal(b1-4)GlcNAc(b1-3)[Neu5Ac(a2-3)Gal(b1-4)GlcNAc(b1-3)Gal(b1-4)GlcNAc(b1-6)]GalNAc", "in_short": "as §1"}, "[20]": {"molecular_target": "Neu5Ac(a2-6)Gal(b1-4)GlcNAc(b1-3)GalNAc", "in_short": "as §1"}, "[21]": {"molecular_target": "Neu5Ac(a2-6)Gal(b1-4)GlcNAc6S", "in_short": "as §1"}, "[22]": {"molecular_target": "Neu5Ac(a2-8)Neu5Ac(a2-3)[GalNAc(b1-4)]Gal(b1-4)Glc", "in_short": "as §1"}}, "note": "Only a selection was taken, and the strongest signals are over-represented in it overall.", "data": [{"binder": "B1", "values": [{"measurement": "glycan array binding signal (z-score)", "setting": "[1]", "result": 0.053}, {"measurement": "glycan array binding signal (z-score)", "setting": "Gal4S(b1-4)GlcNAc", "result": -0.22}, {"measurement": "glycan array binding signal (z-score)", "setting": "Gal6S(b1-3)GlcNAc6S", "result": -0.186}, {"measurement": "glycan array binding signal (z-score)", "setting": "[2]", "result": -0.214}, {"measurement": "glycan array binding signal (z-score)", "setting": "GalNAc(b1-3)GalNAc", "result": -0.259}, {"measurement": "glycan array binding signal (z-score)", "setting": "GalNAc(b1-4)GlcNAc", "result": -0.245}, {"measurement": "glycan array binding signal (z-score)", "setting": "[3]", "result": -0.271}, {"measurement": "glycan array binding signal (z-score)", "setting": "[4]", "result": -0.198}, {"measurement": "glycan array binding signal (z-score)", "setting": "[5]", "result": -0.278}, {"measurement": "glycan array binding signal (z-score)", "setting": "[6]", "result": 5.44}, {"measurement": "glycan array binding signal (z-score)", "setting": "[7]", "result": 4.25}, {"measurement": "glycan array binding signal (z-score)", "setting": "[8]", "result": 4.84}, {"measurement": "glycan array binding signal (z-score)", "setting": "[9]", "result": 7.01}, {"measurement": "glycan array binding signal (z-score)", "setting": "[10]", "result": 6.24}, {"measurement": "glycan array binding signal (z-score)", "setting": "[11]", "result": 6.71}, {"measurement": "glycan array binding signal (z-score)", "setting": "[12]", "result": -0.251}, {"measurement": "glycan array binding signal (z-score)", "setting": "[13]", "result": -0.255}, {"measurement": "glycan array binding signal (z-score)", "setting": "[14]", "result": -0.276}, {"measurement": "glycan array binding signal (z-score)", "setting": "Man(a1-3)[Man(a1-6)]Man", "result": -0.24}, {"measurement": "glycan array binding signal (z-score)", "setting": "[15]", "result": -0.246}, {"measurement": "glycan array binding signal (z-score)", "setting": "Neu5Ac(a2-3)Gal", "result": -0.259}, {"measurement": "glycan array binding signal (z-score)", "setting": "[16]", "result": -0.217}, {"measurement": "glycan array binding signal (z-score)", "setting": "[17]", "result": 0.022}, {"measurement": "glycan array binding signal (z-score)", "setting": "[18]", "result": -0.148}, {"measurement": "glycan array binding signal (z-score)", "setting": "[19]", "result": -0.255}, {"measurement": "glycan array binding signal (z-score)", "setting": "[20]", "result": -0.062}, {"measurement": "glycan array binding signal (z-score)", "setting": "[21]", "result": -0.2}, {"measurement": "glycan array binding signal (z-score)", "setting": "[22]", "result": -0.268}]}]}
